Entries with a potency or affinity are not part of this list. Active and inactive are the calls of the source. How the calls were made is not given here.
Assay: host cell cytotoxicity of antiviral hits, dose response, cytotoxicity control for West Nile virus antiviral project, secondary assay (AID 1650)
Conditions: Mammalian host cell viability, cytotoxicity counter-screen; series mostly up to 10 µM

With `O=C(CSc1nc2ccccc2c(=O)n1-c1ccc(F)cc1F)Nc1ccc(N2CCOCC2)cc1` the outcome was “inactive”.
For `COC1(OC)C=CC(=O)C=C1NC(=O)c1ccccc1OC(C)=O`, the outcome was “inactive”.
With `O=c1c(-c2ccccc2)c1-c1ccccc1` the outcome was “inactive”.
For `O=C(CN1C(=O)/C(=C/c2ccc(C(F)(F)F)cc2)Sc2ccccc21)NCCCN1CCOCC1`, the outcome was “inactive”.
In the case of `CCN1CCN(C(=S)Nc2ccc3nc(N4CCN(CC)CC4)cc(C)c3c2)CC1`, the outcome is reported as “inactive”.
With `CC1CCCN(CCCNC(=O)c2cc3c(s2)-c2ccccc2OC3)C1` (stereo not given) the outcome was “inactive”.
With `CCOc1ccc(-c2cc(C(=O)NCCCN3CCCC3)c3ccccc3n2)cc1` the outcome was “inactive”.
For `COc1cccc(C2CC(c3c(-c4ccccc4)c4cc(Cl)ccc4[nH]c3=O)=NN2S(C)(=O)=O)c1OC` (stereo not given), the outcome was “inactive”.
For `CCN(CC)CCNc1ncnc2c1sc1nc(N3CCCC3)c3c(c12)CC(C)(C)OC3`, the outcome was “inactive”.
With `CC/C(=C(\c1ccc(O)cc1)c1ccc(OCCN(C)C)cc1)c1ccccc1` the outcome was “inactive”.
With `COc1cc2c(O)c3c(c(-c4ccc5c(c4)OCO5)c2cc1OC)C(=O)OC3` the outcome was “inactive”.
In the case of `CCCCCn1c(N2CCC(Cc3ccccc3)CC2)nc2c1c(=O)[nH]c(=O)n2C`, the outcome is reported as “inactive”.
With `COc1ccccc1NC(=O)N1CCn2c(nc3ccccc32)C1` the outcome was “inactive”.
For `CCOC(=O)N1CCC2(CC1)C(C#N)=C(N)OC1=C2C(=O)CCC1`, the outcome was “inactive”.
In the case of `CCOc1ccc2nc(N3CCCC(C(=O)NCCCN4C(C)CCCC4C)C3)sc2c1` (stereo not given), the outcome is reported as “inactive”.
In the case of `Cc1c(/C=N/NC(=O)C(C)(C)Oc2ccc(Cl)cc2)cnn1C`, the outcome is reported as “inactive”.
In the case of `Cc1ccc2cc(C#N)c(N3CCCN(C(=S)NCCCN(C)C)CC3)nc2c1`, the outcome is reported as “inactive”.
For `CCN(CC)CCC(c1cc(OC)c(OC)c(OC)c1)c1c(OC)cc(OC)c2c(-c3ccccc3)cc(=O)oc12` (stereo not given), the outcome was “inactive”.
With `O=C(CNc1cccc2ccccc12)N/N=C/c1ccc([N+](=O)[O-])o1` the outcome was “inactive”.
In the case of `C=CCn1c(SCc2csc(-c3ccc(Cl)cc3)n2)nnc1-c1ccccc1OC`, the outcome is reported as “inactive”.
With `COc1cc(-c2cc3nc(C)c(C)c(=O)n3[nH]2)cc(OC)c1OC` the outcome was “inactive”.
With `NS(=O)(=O)c1ccc(NC(=O)c2cc(-c3cc(Cl)ccc3O)n[nH]2)cc1` the outcome was “inactive”.
For `CC12CC3(C)CC(C)(C1)CC(C(=O)NCC(=O)O)(C2)C3`, the outcome was “inactive”.
With `CN1CCN(CC(=O)Nc2c(C(=O)c3ccccc3)oc3ccccc23)CC1` the outcome was “inactive”.
With `Cc1onc(-c2ccccc2Cl)c1C(=O)O/N=C(\N)c1ccc([N+](=O)[O-])o1` the outcome was “inactive”.
In the case of `CN(CCCNC(=O)c1cc2c(Cl)nc3ccccc3c2s1)Cc1ccccc1`, the outcome is reported as “inactive”.
In the case of `CCN(CC)S(=O)(=O)c1ccc(NC(=O)CSc2nnc(-c3cccc(OC)c3)n2C)cc1`, the outcome is reported as “inactive”.
For `Cc1nc([N+](=O)[O-])c(Br)n1CC(=O)c1ccc(Cl)cc1`, the outcome was “inactive”.
In the case of `CCOC(=O)c1sc(NC(=O)Nc2ccccc2)cc1C`, the outcome is reported as “inactive”.
In the case of `COc1ccc(NC(=S)Nc2ccc3nsnc3c2)cc1`, the outcome is reported as “inactive”.
In the case of `O=C(CCN1C(=O)/C(=C/c2ccccc2F)SC1=S)NCCc1ccc(O)cc1`, the outcome is reported as “inactive”.
With `CCOc1cc(/C=N/N=C(\N)c2nonc2N)cc(Br)c1OCc1cccc2ccccc12` the outcome was “inactive”.
For `COc1ccc(OCc2cccc(C(=O)Nc3ccc(CN4CCCCC4)cc3)c2)cc1`, the outcome was “inactive”.
With `CCCCCCOC(=O)C(C#N)c1nc2ccccc2nc1N1CCN(C)CC1` (stereo not given) the outcome was “inactive”.
In the case of `C=CCN=C1CC(C)(C)CC(=O)/C1=C(/O)CCC(=O)OC`, the outcome is reported as “inactive”.
With `CN(C)CCNc1ncnc2c1sc1nc(N3CCCC3)c3c(c12)CC(C)(C)OC3` the outcome was “inactive”.
For `CN1CCCC1CCNc1ccc2c(=O)c3ccccc3oc2c1` (stereo not given), the outcome was “inactive”.
In the case of `COc1ccc(/C=C2/SC(=S)N(CCC(=O)N3CCN(C)CC3)C2=O)cc1`, the outcome is reported as “inactive”.
With `Cc1ccc(S(=O)(=O)N2CCCC2C(=O)Oc2ccccc2)cc1` (stereo not given) the outcome was “inactive”.
With `O=C(CSc1nc2ccccc2c(=O)n1-c1ccc(F)cc1F)Nc1ccc2c(c1)CCC2` the outcome was “inactive”.

From PubChem BioAssay AID1650 (Southern Research Specialized Biocontainment Screening …, 2009)
